Laboratory results reported in PubChem BioAssay (NCI).
About 83,000 compounds went through this panel and 20% of them were active in at least one assay; those are over-represented in the sample as a whole.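 Method: cells in 96-well plates; compound added at one concentration; 48 h incubation; percent growth measured; values under 10 scored active.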 Values without a mark were called inactive. The source made the active and inactive calls.

Each compound was assayed on HCC-2998 colon (assay: NCI-60 one-dose screen, 48 h (100 = growth as untreated, 0 = no growth, -100 = all killed)). Conditions: 10 µM unless noted.
With `COc1cccc(C2C3=C(COC3=O)N(CCO)c3cc4c(cc32)OCCO4)c1` (stereo not given) the growth was 4.51% (active).
With `CCN=c1sc2c(n1NC(=O)c1cc3ccc1CCc1ccc(cc1)CC3)C(=O)c1ccccc1C2=O` the growth was -37.9% (active).
Compound `COc1cccc(/C=C/C(=O)/C=C(/C=C/c2cccc(OC)c2OC)OB(F)F)c1OC` has a growth of 121%.
`COc1ccc(Nc2nccc(Nc3ccc4[nH]ncc4c3)n2)cc1` was tested, and the growth was 63.4%.
`O=c1n(C2OC(CO)C(O)C2O)ccc2nccn12` (stereo not given) showed a growth of 110%.
`C=CCn1c(SCC(=O)Nc2ccc(C(=O)/C=C/c3ccc(Cl)cc3)cc2)nnc1-c1ccc(Cl)c(Cl)c1` gave a growth of 95.9%.
For `NCCNc1ccc([N+](=O)[O-])cc1`, the growth was 115%.
With `O=C1CC2C=CCN2C=C1NC(=O)c1ccccc1` (stereo not given) the growth was 101%.
Compound `O=C(/C=C/c1ccc(Cl)cc1)c1ccc(Nc2ccnc3cc(Cl)ccc23)cc1` has a growth of 88.1%.
`COc1cccc(-c2nn(-c3ccccc3)cc2-c2ccnc(-c3cccnc3)c2)c1` gave a growth of 96.4%.
`Cc1nc2sc(C(=O)Nc3ccccc3)c(N)c2cc1C(O)c1ccccc1` (stereo not given) showed a growth of 15.4%.
With `COC(=O)c1c(C(=O)OC)c2ccc3c4ncccc4ccc3n2c1C(=O)c1ccc(C)cc1` the growth was 107%.
`CN1CCN(Cc2ccc(NC(=O)c3cncc(C#Cc4c(N)ncc5ccccc45)c3)cc2C(F)(F)F)CC1` was tested, and the growth was -60.7% (active).
`O=C(NCCN1CCOCC1)c1cncnc1Nc1ccc2c(ccn2Cc2ccccn2)c1` was tested, and the growth was 100%.
With `CCCCCCCCOC(=O)c1c(C)[nH]c(/C=C2\N=C(c3ccc[nH]3)C=C2OC)c1C` the growth was -26.4% (active).
